Results published in PubChem BioAssay AID1159580 (chemical genetic matrix, 2015).
About 2,000 (36%) of roughly 5,500 compounds were called active. Inconclusive results (about 18%) are left out. No stated cut-off is given here; in the data, active means normalized growth mostly below about 0.91 (no sharp cut-off); inconclusive means no clear call, values can overlap the other calls; inactive means mostly above about 0.92. This is one part of the list.

Experiment: chemical genetic growth profiling, strain panel (AID 1159580);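 further: tested at 20 µM; growth read once vehicle control cultures reached saturation at 30 °C; 1 = growth at the plate median or of vehicle wells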
Settings: S. cerevisiae deletion strains, growth OD

Measured: normalized growth

Cc1cc(=O)oc2cc(O)cc(O)c12
inactive: locus YAL021C, strain ccr4, stronger effect = lower value 0.968 | locus YAL026C, strain drs2, stronger effect = lower value 0.96 | locus YAL030W, strain snc1, stronger effect = lower value 0.952 | locus YBL061C, strain skt5, stronger effect = lower value 0.958 | locus YBR009C, strain hhf1, stronger effect = lower value 0.949 | locus YBR023C, strain chs3, stronger effect = lower value 0.949 | locus YBR171W, strain sec66, stronger effect = lower value 0.965 | locus YBR231C, strain swc5, stronger effect = lower value 0.975 | locus YBR279W, strain paf1, stronger effect = lower value 0.969 | locus YCL011C, strain gbp2, stronger effect = lower value 0.95 | locus YCL016C, strain dcc1, stronger effect = lower value 0.966 | locus YCL061C, strain MRC1, stronger effect = lower value 0.983 | locus YCL069W, strain vba3, stronger effect = lower value 0.965 | locus YCR088W, strain abp1, stronger effect = lower value 0.958 | locus YDL005C, strain med2, stronger effect = lower value 0.961 | locus YDL040C, strain nat1, stronger effect = lower value 0.958 | locus YDR001C, strain nth1, stronger effect = lower value 0.957 | locus YDR069C, strain doa4, stronger effect = lower value 0.941 | locus YDR137W, strain rgp1, stronger effect = lower value 0.962 | locus YDR159W, strain sac3, stronger effect = lower value 0.932 | locus YDR195W, strain ref2 0.925 | locus YDR297W, strain sur2, stronger effect = lower value 0.96 | locus YDR334W, strain swr1, stronger effect = lower value 0.948 | locus YDR335W, strain msn5, stronger effect = lower value 0.978 | locus YDR392W, strain spt3, stronger effect = lower value 0.938 | locus YEL003W, strain gim4, stronger effect = lower value 0.978 | locus YEL037C, strain rad23, stronger effect = lower value 0.929 | locus YEL061C, strain CIN8 (second series), stronger effect = lower value 0.951 | locus YER015W, strain faa2, stronger effect = lower value 0.998 | locus YER016W, strain bim1, stronger effect = lower value 0.965 | locus YER111C, strain swi4, stronger effect = lower value 0.949 | locus YER155C, strain BEM2 (second series), stronger effect = lower value 0.932 | locus YFR010W, strain ubp6, stronger effect = lower value 0.943 | locus YGL167C, strain pmr1, stronger effect = lower value 0.943 | locus YGL173C, strain kem1, stronger effect = lower value 0.97 | locus YGL227W, strain vid30, stronger effect = lower value 0.95 | locus YGL240W, strain doc1, stronger effect = lower value 0.971 | locus YGL253W, strain hxk2, stronger effect = lower value 0.995 | locus YHR013C, strain ard1, stronger effect = lower value 0.948 | locus YHR027C, strain rpn1, stronger effect = lower value 0.964 | locus YHR142W, strain chs7, stronger effect = lower value 0.94 | locus YJL092W, strain hpr5, stronger effect = lower value 0.969 | locus YJL095W, strain BCK1 (second series), stronger effect = lower value 0.974 | locus YJL115W, strain asf1, stronger effect = lower value 0.958 | locus YJL129C, strain trk1, stronger effect = lower value 0.946 | locus YJL154C, strain vps35, stronger effect = lower value 0.971 | locus YJL164C, strain tpk1, stronger effect = lower value 0.978 | locus YJL166W, strain qcr8, stronger effect = lower value 0.983 | locus YJL187C, strain SWE1, stronger effect = lower value 0.968 | locus YKL160W, strain elf1, stronger effect = lower value 0.981 | locus YKR026C, strain gcn3, stronger effect = lower value 0.944 | locus YKR091W, strain srl3, stronger effect = lower value 0.962 | locus YLL001W, strain dnm1, stronger effect = lower value 0.948 | locus YLL026W, stronger effect = lower value 0.97 | locus YLL041C, strain sdh2, stronger effect = lower value 0.977 | locus YLR027C, strain aat2, stronger effect = lower value 0.945 | locus YLR221C, strain rsa3, stronger effect = lower value 0.977 | locus YLR258W, strain gsy2, stronger effect = lower value 0.966 | locus YLR262C, strain YPT6 (second series), stronger effect = lower value 0.977 | locus YLR320W, strain mms22, stronger effect = lower value 0.962 | locus YLR342W, strain FKS1, stronger effect = lower value 0.958 | locus YLR357W, strain rsc2, stronger effect = lower value 0.939 | locus YLR370C, strain arc18, stronger effect = lower value 0.932 | locus YLR384C, strain iki3, stronger effect = lower value 0.957 | locus YML120C, strain ndi1, stronger effect = lower value 0.954 | locus YMR058W, strain fet3, stronger effect = lower value 0.967 | locus YMR125W, strain sto1, stronger effect = lower value 0.935 | locus YMR129W, stronger effect = lower value 0.969 | locus YMR205C, strain PFK2, stronger effect = lower value 0.932 | locus YMR231W, strain pep5, stronger effect = lower value 1 | locus YNL071W, strain lat1, stronger effect = lower value 0.972 | locus YNL209W, strain ssb2, stronger effect = lower value 0.965 | locus YNL248C, strain rpa49, stronger effect = lower value 0.996 | locus YNL322C, strain KRE1 (second series), stronger effect = lower value 0.95 | locus YNR049C, strain mso1, stronger effect = lower value 0.954 | locus YOR001W, strain rrp6, stronger effect = lower value 0.979 | locus YOR070C, strain gyp1, stronger effect = lower value 0.973 | locus YOR080W, strain dia2, stronger effect = lower value 0.965 | locus YOR083W, strain WHI5, stronger effect = lower value 0.988 | locus YOR106W, strain vam3, stronger effect = lower value 0.964 | locus YOR265W, strain rbl2, stronger effect = lower value 0.976 | locus YOR270C, strain vph1, stronger effect = lower value 0.894 | locus YOR290C, strain snf2, stronger effect = lower value 0.939 | locus YPL051W, strain arl3, stronger effect = lower value 0.982 | locus YPL078C, strain atp4, stronger effect = lower value 0.969 | locus YPL106C, strain sse1, stronger effect = lower value 0.927 | locus YPL240C, strain hsp82, stronger effect = lower value 0.985
